The source of these data is PubChem BioAssay.

Assay [1] can be described thus: blockers of polyQ-driven CASP3 activation – cell-based (AID 1583). Particulars: polyglutamine-induced caspase-3 activation, cell assay; stronger effect = higher value;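 tested at 10 µM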.
Assay [2] is described as follows: yeast 75Q aggregation reduction – 75Q-TubU reporter (AID 1593). Particulars: Yeast 75Q polyglutamine aggregation reporter.
Assay [3] is described as follows: restoration of touch response, mutant HTT neurons – whole organism, C. elegans mechanosensory neurons, N-terminal huntingtin (AID 1599). Particulars: C. elegans polyQ-huntingtin mechanosensory neurons, stronger effect = higher value.
The nature of assay [4]: blockers of cytochrome c efflux from mitochondria – biochemical, purified mitochondria (AID 1603).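 Also: mouse liver mitochondria challenged with calcium chloride; signal normalized to the plate average as 100%.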 To be noted: stronger effect = lower value.
Assay [5] in a line: polyglutamine aggregate formation blockers (AID 1604). Particulars: polyglutamine-induced protein aggregation inhibition assay; stronger effect = higher value; tested at 2.5 µM.
The nature of assay [6]: glutamate transport activators, MN-1 cells, MN-1 cell line (AID 1612).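 Also: tested at 1 µM final; 0% = mean of DMSO vehicle wells on each plate; positive means more glutamate uptake than control and negative means less.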 Particulars: MN-1 motor neuron cells, stronger effect = higher value.
Assay [7] can be described thus: 75Q-TubH aggregate inhibition, S. cerevisiae, yeast (AID 1616). To be noted: S. cerevisiae 75Q-TubH polyglutamine aggregation suppression; stronger effect = higher value.
For assay [8], the target named is 6-phosphogluconate dehydrogenase, decarboxylating (Homo sapiens) (UniProt P52209). Kind of assay: inhibition of human phosphogluconate dehydrogenase – biochemical, recombinant enzyme, NADPH absorbance, primary screen (AID 1159550). Particulars: recombinant 6PGD, NADPH absorbance 341 nm; at 10 µM; stronger effect = higher value.
A short description of assay [9]: EMT-state selective cytotoxicity in co-culture – imaging, PC-3E GFP, TEM4-18 mCherry, primary screen (AID 1345086;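 active = compounds killing one labelled cell type while sparing the other, by normalised counts and ratio limits, not self-fluorescent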;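 as to all read-outs here: cells exposed to compound for 72 h before imaging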;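 as to red/green cell ratio (normalised): normalised mesenchymal count divided by normalised epithelial count so high means epithelial killing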). Particulars: PC-3E GFP / TEM4-18 mCherry co-culture, imaging cell counts, at 1 µM; for red/green cell ratio (normalised): actives lie on both sides, counts scaled to control wells, 1 = unselective.
The nature of assay [10]: P. berghei load reduction in hepatocytes – cell-based, HepG2, luciferase luminescence, HepG2 viability, primary screen (AID 624349; in the data active = parasite load remaining mostly below about 12%, no sharp cut-off; inactive = mostly above about 10%;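 also: 100% = mean of DMSO negative control wells on the same plate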). Particulars: P. berghei liver stage in HepG2, luciferase luminescence, concentration not given here; parasite load remaining: stronger effect = lower value; viability: measured here: HepG2 viability without parasites.
Assay [11] has as its target Mitogen-activated protein kinase 7 (Homo sapiens) (UniProt Q13164). Kind of assay: Gal4-ERK5 driven luciferase induction – cell-based, HTS, primary screen (AID 1508626;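 active = luciferase signal above three times the same-plate solvent-only control wells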;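 also: luciferase driven by Gal4-ERK5 fusion binding five Gal4 sites before minimal TATA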). To be noted: HeLa Gal4-ERK5 transactivation, 18 h, at 5 µM, stronger effect = higher value.
Assay [12] can be described thus: viability loss with induced miR-34 in A549 – imaging, A549 dox-inducible miR-34, nuclei and caspase counts, primary screen (AID 1347080;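 active = compounds whose cell count with miR-34 switched on is under 0.7 times the count with it off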). To be noted: A549 miR-34 inducible, Hoechst nuclei count, 48 h.
A short description of assay [13]: galactose survival enhancers in mitochondrial complex I cybrids – cell-based, galactose medium, ATP luminescence, primary screen (AID 1645843;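 active = z-score of at least 1.8 in each of two replicates, scored against plate mean and spread of sample wells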;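 also: positive z means more ATP and so rescue of galactose-driven cybrid death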). Particulars: complex I mutant cybrid cells, 72 h, stronger effect = higher value.
[14] abbreviates: measured here: epithelial PC-3E GFP cell survival.
Where [15] appears, read: measured here: mesenchymal TEM4-18 mCherry cell survival.

Where “and” joins values, the source holds several entries; their conditions need not be identical. Equal values may be shown once. For some assays here: Results with a measured potency or affinity are listed apart. Calls of active or inactive are those of the source.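 The calls were made as follows, unless noted: active = at least 20% inhibition of 6-phosphogluconate dehydrogenase activity; inactive = the rest.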

Sequence of 6-phosphogluconate dehydrogenase, decarboxylating (Homo sapiens) (P52209 whole entry, looked up): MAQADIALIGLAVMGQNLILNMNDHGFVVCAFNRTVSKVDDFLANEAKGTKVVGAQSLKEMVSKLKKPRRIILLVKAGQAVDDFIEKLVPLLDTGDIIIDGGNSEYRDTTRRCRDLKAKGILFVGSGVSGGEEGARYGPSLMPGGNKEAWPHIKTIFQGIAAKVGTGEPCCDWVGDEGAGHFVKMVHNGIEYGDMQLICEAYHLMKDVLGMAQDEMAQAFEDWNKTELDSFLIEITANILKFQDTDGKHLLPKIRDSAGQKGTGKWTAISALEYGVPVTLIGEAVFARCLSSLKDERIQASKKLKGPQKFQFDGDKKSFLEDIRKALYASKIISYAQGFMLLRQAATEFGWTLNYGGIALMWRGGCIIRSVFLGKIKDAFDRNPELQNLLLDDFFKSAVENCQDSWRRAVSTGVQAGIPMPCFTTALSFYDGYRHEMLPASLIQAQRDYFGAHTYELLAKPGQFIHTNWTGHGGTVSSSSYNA
Sequence of Mitogen-activated protein kinase 7 (Homo sapiens) (Q13164 whole entry, looked up, the tested form may be a part): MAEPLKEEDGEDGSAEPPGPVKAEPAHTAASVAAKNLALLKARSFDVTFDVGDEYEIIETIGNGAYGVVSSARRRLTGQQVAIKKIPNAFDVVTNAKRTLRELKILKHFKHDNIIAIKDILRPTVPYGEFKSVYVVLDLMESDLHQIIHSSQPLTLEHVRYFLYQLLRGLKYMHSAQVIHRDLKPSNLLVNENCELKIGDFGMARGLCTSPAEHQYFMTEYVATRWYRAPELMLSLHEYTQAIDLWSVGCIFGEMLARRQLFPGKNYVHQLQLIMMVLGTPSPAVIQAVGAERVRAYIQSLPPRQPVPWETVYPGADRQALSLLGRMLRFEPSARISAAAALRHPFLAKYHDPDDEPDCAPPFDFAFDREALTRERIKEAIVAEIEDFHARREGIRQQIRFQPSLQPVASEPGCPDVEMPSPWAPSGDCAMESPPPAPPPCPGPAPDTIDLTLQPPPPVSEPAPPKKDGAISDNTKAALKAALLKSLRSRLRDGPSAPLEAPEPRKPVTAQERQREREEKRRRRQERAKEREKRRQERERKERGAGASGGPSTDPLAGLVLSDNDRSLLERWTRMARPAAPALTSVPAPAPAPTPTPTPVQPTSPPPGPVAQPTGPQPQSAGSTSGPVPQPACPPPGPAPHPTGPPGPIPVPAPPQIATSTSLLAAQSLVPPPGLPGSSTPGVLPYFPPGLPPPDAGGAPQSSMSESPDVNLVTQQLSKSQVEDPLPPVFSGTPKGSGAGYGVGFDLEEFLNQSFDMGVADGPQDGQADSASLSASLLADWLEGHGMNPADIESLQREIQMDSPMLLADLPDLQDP

As usually defined, the inhibition is the change of the read-out against control, counted positive when it falls. With `C[C@]12CCC3c4ccc(OS(=O)(=O)O)cc4CCC3C1CC[C@H]2O` (stereo not given in full), the inhibition was 8.2% in assay [1] and 3.17% (inactive) in assay [8]. In assay [2], this molecule came in with a score of 1.49. In addition, the rescue above control in assay [3] was 11.3. Further, in assay [4], the cytochrome c release ratio came out at 0.9. The inhibition of aggregation in assay [5] turned out to be 68.5%. In [6], the glutamate uptake change is -12.2%. Moreover, in [7], the aggregation suppression score worked out at 1.25. In addition, in assay [9], the red/green cell ratio (normalised) was 0.87 (inactive). Moreover, the normalised cell number in assay [9] (setting [14]) came out at 1.3; in assay [9] (setting [15]), 1.13.
The viability is a per cent measure of how many cells are alive, often set against a control. As to `COC1=CC(=O)C=C(OC)C1=O`, in assay [10], the parasite load remaining is 122% (inactive) and the viability is 94.3%. The inhibition in [8] is 1.73% (inactive). In addition, the red/green cell ratio (normalised) in [9] is 0.91 (inactive). The normalised cell number in [9] (setting [14]) was found to be 0.92. For the same molecule, the normalised cell number in assay [9] (setting [15]) turned out to be 0.84. For the same molecule, in assay [11], the luciferase signal was 112 AU (inactive).
On to `CCCC(=O)Nc1ncnc2c1ncn2[C@@H]1O[C@@H]2COP(=O)(O)O[C@H]2[C@H]1OC(=O)CCC`, for which, in assay [8], the inhibition was 10.5% (inactive). For the same molecule, the fold change in assay [12] (stronger effect = lower value, cell number ratio, induced over uninduced) is 1.04 (inactive) and 0.902 (inactive); in assay [12] (measured here: relative caspase fold change +Dox/-Dox), 0.758 and 0.739. Moreover, the cell count in [12] (measured here: total cells with miR-34 induction, stronger effect = lower value) is 5610 and 9020; in assay [12] (measured here: total cells without miR-34 induction) it was 5380 and 10000. In addition, the luciferase signal in [11] was 68 AU (inactive). Besides, the z-score in assay [13] is 0.335 (inactive).
In the case of `C=CCSCC=C`, in [8], the inhibition was -1.41% (inactive). Also, in [9], the red/green cell ratio (normalised) is 1.04 (inactive). Moreover, the normalised cell number was determined as 1.02 in assay [9] (setting [14]) and 1.06 in assay [9] (setting [15]). In addition, in [11], the luciferase signal is 20 AU (inactive).
With `CON`, the inhibition is -5.62% in assay [1] and 3.11% (inactive) in assay [8]. The score in [2] came to 1.4. In assay [3], this molecule had a rescue above control of -6.41. Further, the cytochrome c release ratio in [4] amounted to 0.58. In assay [5], the inhibition of aggregation is -9.7%. For the same molecule, in [6], the glutamate uptake change was 19.3%. Also, the aggregation suppression score in assay [7] amounted to 1.29. Also, the red/green cell ratio (normalised) in assay [9] is 1.03 (inactive). For the same molecule, the normalised cell number in [9] (setting [14]) came out at 1.15; in assay [9] (setting [15]), 1.18. Also, the luciferase signal in assay [11] was 124 AU (inactive).
Regarding `O=C(/C=C/c1ccccc1)c1ccc(O[C@@H]2O[C@H](CO)[C@@H](O)[C@H](O)[C@H]2O)cc1O`, in [10], the parasite load remaining was 121% (inactive) and the viability was found to be 96.4%. In addition, in [8], the inhibition is 4.22% (inactive). Besides, in assay [9], the red/green cell ratio (normalised) was 1 (inactive). The same molecule yielded a normalised cell number in assay [9] (setting [14]) of 0.9. Moreover, in assay [9] (setting [15]), the normalised cell number turned out to be 0.9. Moreover, the luciferase signal in assay [11] was 76 AU (inactive).
As for `O=C(O)c1cc(=O)c2cccc(O)c2[nH]1`, the inhibition is -21.7% in assay [1] and 4.89% (inactive) in assay [8]. The same molecule yielded a score in assay [2] of 0.98. In assay [3], the rescue above control was -4.01. Further, the cytochrome c release ratio in [4] came to 1.01. For the same molecule, in [5], the inhibition of aggregation was determined as 57.7%. Moreover, in [6], the glutamate uptake change is 9.13%. The molecule also gave an aggregation suppression score in [7] of 1.12. The parasite load remaining in [10] is 174% (inactive). The same molecule had a viability in assay [10] of 71.4%. The red/green cell ratio (normalised) in assay [9] is 1.29 (inactive). Moreover, the normalised cell number is 0.88 in [9] (setting [14]) and 1.13 in assay [9] (setting [15]). Further, in assay [11], the luciferase signal was 100 AU (inactive).
For `O=C1C=CC(=C(c2ccc(O)cc2)c2ccc(O)cc2)C=C1`, the figures for the inhibition in assay [1] and in [8] were 28.5% and 7.03% (inactive), respectively. This molecule also returned a score in assay [2] of 1.1. Besides, the rescue above control in [3] is -3.26. Also, in assay [4], the cytochrome c release ratio is 1.26. For the same molecule, in assay [5], the inhibition of aggregation is 83.1%. Moreover, in assay [6], the glutamate uptake change is -0.24%. Also, in [7], the aggregation suppression score was determined as 1.13. In addition, the red/green cell ratio (normalised) in [9] is 0.79 (inactive). Besides, the figures for the normalised cell number in [9] (setting [14]) and in [9] (setting [15]) were 1.03 and 0.82, respectively. In addition, in assay [11], the luciferase signal was 148 AU (inactive).
For the molecule `Oc1ccc([C@H]2Oc3cc(O)cc(O)c3C[C@H]2O)cc1`, the inhibition in assay [8] was 2.29% (inactive). The red/green cell ratio (normalised) in [9] was 0.95 (inactive). Further, the results for the normalised cell number in assay [9] (setting [14]) and in assay [9] (setting [15]) were 0.99 and 0.94, respectively. In assay [11], the luciferase signal is 140 AU (inactive).
